From PubChem BioAssay AID1345085 (National Center for Advancing Translational Sciences (NCATS), 2018) come the findings set out here.

Results filed as inconclusive are left out. The source made the active and inactive calls. Calls follow the shape of the dose curve; as a rule, active = well fitted cell-killing curve with a large enough effect; inconclusive = small, poorly fitted or top-dose-only effect, or effect the other way; inactive = no such curve, though single readings can be large or run the other way.
% is scaled to controls: 0 for no effect and ±100 for the full control effect; potency is read from the fitted curve at half-maximal effect.

In the assay the test system is PA-1. As to the kind of experiment: Confirmatory qHTS for gynecologic anti-cancer compounds from libraries of approved drugs and bioactive compounds. Also: nearly all actives have a fitted effect of over 55% in size. The settings on record: gynecologic cancer cell panel viability, ATPlite luminescence, 48 h; series mostly up to 57.6 µM; activity change, negative = viability loss: at the top concentration. The method, boiled down:
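ATP-based luminescent viability (ATPlite) after 48 h drug treatment at 37 °C, 5% CO2, across 57.5 uM–0.977 nM in 1:3 steps. Cells seeded at 1,000 per well 16 h beforehand; IC50 values computed, HEK 293T as selectivity control.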
(In general: qHTS replaces the single test concentration by a dilution series.)
On to `CN(C)C/C=C/C(=O)Nc1cc2c(Nc3ccc(F)c(Cl)c3)ncnc2cc1OC1CCOC1` (stereo not given), for which the Potency is 9.68 µM (active).
Still for that read-out and setting: the value for `Cn1cc(-c2[nH]c3cc(NC(=O)[C@H](N)C4CCCCC4)cc4c3c2C=NNC4=O)cn1` was 8.63 µM (active).
Take `CN1C(=O)C(Cc2c[nH]c3ccccc23)NC1=S` (stereo not given): the “activity change, negative = viability loss” value is 11% [at 19.5 µM] (inactive).
`CC(=O)O[C@H]1C(=O)[C@@]2(C)[C@H]([C@H](OC(=O)c3ccccc3)[C@]3(O)C[C@H](OC(=O)[C@H](O)[C@@H](NC(=O)c4ccccc4)c4ccccc4)C(C)=C1C3(C)C)[C@]1(OC(C)=O)CO[C@@H]1C[C@@H]2O`: the Potency is 0.0092 µM (active).
For `CC[C@@]1(O)C(=O)OCc2c1cc1n(c2=O)Cc2c-1nc1ccccc1c2/C=N/OC(C)(C)C`, the Potency is 0.0273 µM (active).
Regarding `Cc1nc(N)nc(N)c1-c1ccc(Cl)c(Cl)c1`, the Potency is 1.37 µM (active).
In the case of `COc1ccc(OC)c(-c2nnc3ccc(-c4ccc(OC)c(O[C@@H]5CCOC5)c4)nn23)c1`, the Potency is 5.44 µM (active).
Regarding `CN(C)CC/C=C1\c2ccccc2COc2ccccc21`, the “activity change, negative = viability loss” value was 6.3% (inactive).
In the case of `OCCNC1CCCc2c1[nH]c1ccc(-c3ccccc3)cc21` (stereo not given), the Potency was 27.3 µM (active).
Regarding `CCCCc1oc2ccccc2c1C(=O)c1cc(I)c(OCCN(CC)CC)c(I)c1`, the Potency is 39.8 µM (active).
`CN1CCN(CCOc2cc(OC3CCOCC3)c3c(Nc4c(Cl)ccc5c4OCO5)ncnc3c2)CC1`: the Potency was 19.3 µM (active).
As to `CCS(=O)(=O)c1cccc(-c2cc(C(=O)NC3CCN(C)CC3)c(C)c3[nH]c4ncc(C)cc4c23)c1`, the Potency was 1.06 µM (active).
Take `CCN(CC)CCOc1ccc(/C(=C(\Cl)c2ccccc2)c2ccccc2)cc1`: the Potency is 28.2 µM (active).
Regarding `COc1cc(-c2nn(C3CCC(N4CCN(C(C)=O)CC4)CC3)c3ncnc(N)c23)ccc1NC(=O)c1cc2ccccc2n1C` (stereo not given), the Potency is 30.6 µM (active).
For the compound `CCn1c(-c2nonc2N)nc2c(C#CC(C)(C)O)ncc(OCC3CCCNC3)c21` (stereo not given), the Potency was 7.69 µM (active).
On to `c1cc(N[C@@H]2CCNC2)nc(-c2cnc3ccc(-c4cn[nH]c4)cn23)c1`, for which the Potency was 1.72 µM (active).
`Cn1c(=O)c(F)c(Nc2ccc(I)cc2F)c2c(=O)n(CC(O)CO)cnc21` (stereo not given): the Potency was 2.17 µM (active).
Still for that read-out and setting: the value for `C1CCC(C(CC2CCCCN2)C2CCCCC2)CC1` (stereo not given) was 27.3 µM (active); that for `Nc1ccn([C@@H]2O[C@H](CO)[C@@H](O)C2(F)F)c(=O)n1` was 0.0611 µM (active); that for `CC(C)c1nn(-c2c(Cl)cccc2Cl)c2nc(Cc3ccc(OCCO)cc3)[nH]c(=O)c12` was 0.0968 µM (active).
With `CCC(=O)N1CCN(c2ccc(-n3c(=O)ccc4cnc5ccc(-c6cnc7ccccc7c6)cc5c43)cc2C(F)(F)F)CC1`, the Potency was 0.627 µM (active).
With `CC(=O)OC12COC1CC(O)C1(C)C(=O)C(O)C3=C(C)C(OC(=O)C(O)C(NC(=O)OC(C)(C)C)c4ccccc4)CC(O)(C(OC(=O)c4ccccc4)C21)C3(C)C` (stereo not given), the Potency was 0.0077 µM (active).
`CC(C)n1c(/C=C/[C@@H](O)C[C@@H](O)CC(=O)O)c(-c2ccc(F)cc2)c2ccccc21`: the Potency was 24.3 µM (active).
The same measure, in the same setting: the value for `CC(C)C[C@H](NC(=O)[C@H](Cc1ccccc1)NC(=O)c1cnccn1)B(O)O` was 0.0385 µM (active); that for `Fc1cc(-c2cccc3ncc(-c4cnn(C5CCNCC5)c4)nc23)cc(F)c1CN1CCOCC1` was 27.3 µM (active).
Turning to `O=C(/C=C/c1cccc(S(=O)(=O)Nc2ccccc2)c1)NO`, the Potency was 0.595 µM (active).
`O=C(NCC(O)CO)c1ccncc1Nc1ccc(I)cc1F` (stereo not given): the Potency was 0.0611 µM (active).
For `CC1=C(CO)C(=O)O[C@@H]([C@@H](C)[C@H]2CC[C@H]3[C@@H]4C[C@H]5O[C@]56[C@@H](O)C=CC(=O)[C@]6(C)[C@H]4CC[C@]23C)C1`, the Potency is 1.68 µM (active).
The same measure, in the same setting: in the case of `COc1cc(N2CCC(N)CC2)ccc1Nc1ncc(Cl)c(-c2c[nH]c3ccccc23)n1` it was 19.3 µM (active); in that of `COCCOc1nc(-c2ccc(Cl)c(Cl)c2)n(-c2ccc(NC(=O)CCl)cc2)n1`, 8.63 µM (active).
Consider `C#C[C@]1(O)CC[C@H]2[C@@H]3CCC4=CC(=O)CC[C@@H]4[C@H]3CC[C@@]21CC`, for which the “activity change, negative = viability loss” value was -1.74% (inactive).
Consider `Cc1nc(N)sc1-c1ccnc(Nc2ccc(N3CCOCC3)cc2)n1`, for which the Potency was 4.32 µM (active).
For the compound `Oc1cn2c(n1)Nc1ccc(Cl)c(Cl)c1C2`, the “activity change, negative = viability loss” value is 5.17% [at 19.5 µM] (inactive).
`CCc1cccc(CC)c1NC(=O)N1Cc2[nH]nc(NC(=O)c3ccc(N4CCN(C)CC4)cc3)c2C1`: the Potency is 2.43 µM (active).
With `O=c1[nH]c(=O)n([C@H]2C[C@H](O)[C@@H](CO)O2)cc1F`, the Potency is 0.109 µM (active).
Turning to `Cc1ccn(-c2ccc(-c3ncco3)cc2)c(=O)c1-c1ccc2nc(N)ncc2c1`, the Potency is 27.3 µM (active).
On the same count and under the same terms, in the case of `S=c1nc[nH]c2nc[nH]c12` it was 3.85 µM (active); in that of `CN(NC(=O)CC(=O)NN(C)C(=S)c1ccccc1)C(=S)c1ccccc1`, 0.0544 µM (active); in that of `C=CC(=O)Nc1cccc(Oc2nc(Nc3ccc(N4CCN(C)CC4)cc3)ncc2Cl)c1`, 7.69 µM (active).
`Cc1ccc(C(=O)Nc2ccc(Oc3cc4cnn(C)c4cc3-c3cn[nH]c3)c(F)c2)c(=O)n1-c1ccc(F)cc1`: the Potency was 10.9 µM (active).
